Tb PGK inh: blocks T. brucei phosphoglycerate kinase | P07378 | hit rate 0.043% among 380,000 | PGK/GAPDH coupled, Kinase-Glo luminescence, 60 min | Potency, µM (titrated, usually from 57.5 µM), actives largely listed as inhibitors | AID 602233; also: nearly all actives have a fitted effect of over 60% in size
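Recombinant glycosomal PGK reaction used 1,3-bisphosphoglycerate generated in-well by GAPDH (100nM final) in 100mM TEA pH 7.6, 5mM MgCl2, 0.01% Tween-20. After 60 minutes at room temperature, ATP was read by Kinase-Glo Plus luminescence end-point.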
Rango complex inh: prevents formation of the Rango-importin beta complex. Q14974. Rango CFP/YFP FRET sensor + importin beta, 45 min. Potency, µM (top dose mostly 92.2 µM). hit rate 0.031% among 340,000. AID 540263; calls by dose curve; also: nearly all actives have a fitted effect of over 15% in size
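FRET biosensor (snurportin 1 IBB flanked by EYFP and cerulean), 50 nM, with compound 5 min, then 0.125 microM importin beta in PBS, 1 mM DTT, 0.02% Tween-20, 0.1% BSA. CFP/YFP ratio read after 45 min at room temperature; pre-read flags interference.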
Tb PFK inh: inhibitors of T. brucei phosphofructokinase | T. brucei PFK, ADP-Glo luminescence | AID 485367 | Potency, µM (doses to about 57.5 µM), hits mostly inhibitors | hit rate 0.17% among 330,000 | O15648; also: nearly all actives have a fitted effect of over 60% in size
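In TEA buffer at pH 8.0 with 5 mM MgCl2, enzyme (1.25 nM) converted F6P (0.5 mM) and ATP (0.1 mM) for 45 min at room temperature. ADP product was read by luciferase luminescence.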
ELG1 DNA repair: ELG1-dependent DNA repair inhibition; hit rate 2.3% among 330,000; HEK293T ELG1-luciferase reporter, luminescence, 16 h; DNA damage induced by 5-fluorouridine; Potency, µM (highest dose often 46.1 µM), most hits filed as inhibitors; also: nearly all actives have a fitted effect of over 55% in size
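Overnight (16 hr) co-exposure of 2,000 cells/well to 5-fluorouridine and compound at 37 °C preceded detection. Luciferase was quantified via ONE-Glo luminescence; loss of signal denotes inhibition.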
PKM2 act: increases activity of human pyruvate kinase M2; Potency, µM (titrated, usually from 57.5 µM), usual class: activators; purified PKM2, Kinase-Glo ATP luminescence, activation; response scale: 0% is enzyme alone, no compound; P14618; hit rate 0.34% among 260,000; also: nearly all actives have a fitted effect of over 55% in size
Target sequence (P14618 whole entry, looked up): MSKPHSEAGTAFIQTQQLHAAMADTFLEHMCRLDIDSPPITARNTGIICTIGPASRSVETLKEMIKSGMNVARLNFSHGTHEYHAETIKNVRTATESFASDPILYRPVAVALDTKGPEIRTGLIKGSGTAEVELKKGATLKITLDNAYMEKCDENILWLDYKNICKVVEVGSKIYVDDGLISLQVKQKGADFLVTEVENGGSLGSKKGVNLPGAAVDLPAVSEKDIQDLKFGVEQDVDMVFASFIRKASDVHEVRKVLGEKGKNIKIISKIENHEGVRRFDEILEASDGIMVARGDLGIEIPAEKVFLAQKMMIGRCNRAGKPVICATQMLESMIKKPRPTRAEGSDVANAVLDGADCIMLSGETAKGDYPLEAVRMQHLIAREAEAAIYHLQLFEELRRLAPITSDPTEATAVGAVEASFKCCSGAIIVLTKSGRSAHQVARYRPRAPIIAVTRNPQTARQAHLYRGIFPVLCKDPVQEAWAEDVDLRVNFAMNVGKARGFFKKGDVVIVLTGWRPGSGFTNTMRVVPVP
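Kinase-Glo luminescence reports ATP generated from ADP (0.1 mM) and PEP (0.5 mM) by purified hPK-M2 after 1 h at room temperature, pH 7.2 imidazole buffer; intermediate enzyme activity allows detecting inhibitors and activators.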
Rango release inh: prevents RanGTP from dissociating the Rango-importin beta complex | O95149+P62826 | Biochemical FRET Rango-importin beta, RanGTP-induced dissociation | Potency, µM (series often up to 46.1 µM) | hit rate 0.071% among 340,000; calls by dose curve; also: nearly all actives have a fitted effect of over 45% in size
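Compounds preincubate 5 min with complex of recombinant Rango and importin beta in PBS with 1 mM DTT. Ran (0.6 uM) loaded with 2 mM GTP plus 0.2 uM RCC1 starts dissociation; FRET is recorded 45 min later.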
A number is an active result; 0 = inactive; ? = inconclusive; - = no result shown. The list is not random: actives were taken first. Their share in the collection is about 2.4%. Unless noted, calls follow the shape of the dose curve; as a rule, active = well fitted curve in the direction sought with a large enough effect; inconclusive = small, poorly fitted or top-dose-only effect, or another doubt; inactive = no such curve, though single readings can be large; an effect the other way counts as inactive or inconclusive.

SMILES	Tb PGK inh	Rango complex inh	Tb PFK inh	ELG1 DNA repair	PKM2 act	Rango release inh
O=S(=O)(c1ccc2c(c1)OCCO2)N1CCN(c2cccc(Cl)c2)CC1	0	0	0	?	2.8µM	0
O=C(Nc1ccc(N2CCN(c3ncccc3C(F)(F)F)CC2)nc1)c1cccs1	0	0	0	20.6µM	0	0
CCOc1cc(C(=O)NCc2ccccc2)ccc1OCC(=O)N1CCOCC1	0	0	0	0	0	0
O=C(NNc1ccccn1)C(=O)NNS(=O)(=O)c1ccc(F)cc1	0	0	0	21µM	0	0
CCCCNC(=O)Cn1cnc2sc(C)c(S(=O)(=O)N3CCN(c4ccccc4OC)CC3)c2c1=O	0	0	0	0	0	0
CCOc1ccc(CCNC(=O)c2ccc3c(=O)n4c(nc3c2)CCCCC4)cc1	0	0	0	16µM	-	0
CCN(C(=O)Cn1nnc(-c2ccccc2)n1)C1CCS(=O)(=O)C1 (stereo not given)	0	0	0	0	-	0
CCOc1cc(C(=O)OCC(=O)c2c(C)[nH]c3ccccc23)ccc1OCC(=O)N1CCOCC1	0	0	0	16µM	0	0
COc1ccc(OC)c(S(=O)(=O)Nc2ccc(O)c3ccccc23)c1	0	0	0	10µM	?	0
COC(=O)CN1C(=O)CSc2ccc(S(=O)(=O)Nc3ccc(C(C)=O)cc3)cc21	0	-	-	-	-	-
CC(C)(C)OC(=O)N1CCC(c2c(C(=O)N3CCC(c4ccccc4)C3)cnn2-c2cccc(Cl)c2)CC1 (stereo not given)	0	-	-	-	-	-
C/C=C/C=C/C(=O)N1CC2(CC(c3cccc(NC(=O)/C=C/C)c3)=NO2)C[C@@H]1C(N)=O (stereo not given in full)	0	0	0	0	8.9µM	0
N#Cc1c(NC(=O)CSc2nnc(-c3ccccc3)o2)sc2c1CCCC2	0	0	0	0	0	0
O=C1NC[C@H](c2ccccc2)OC(=O)[C@@H](Cc2ccc(F)cc2)CC/C=C/C[C@@H]1CC(=O)N(CCO)Cc1ccccc1	0	?	0	23µM	-	0
Cc1ccc(NC(=O)CSc2nnc(-c3cc4occc4n3C)n2-c2ccccc2C)c(Cl)c1	0	-	-	-	-	-
CCCOC(=O)c1cccc(NC(=O)CSc2nnc3cc(C)c4ccccc4n23)c1	0	-	-	-	-	-
CCN1CCN(c2ccc(Cl)cc2NC(=O)c2ccc(-n3nc(C)cc3C)cc2)CC1	0	0	0	14.6µM	-	0
COc1ccc(OCC(=O)Nc2nccs2)cc1	0	0	0	?	0	0
CCOC(=O)c1sc(NC(=O)c2cc(-c3ccc(C)cc3)nc3ccccc23)c(C#N)c1C	0	0	0	?	0	0
O=C(Nc1ccc(S(=O)(=O)N2CCCC2)cc1)c1ccc([N+](=O)[O-])cc1	0	0	0	9.2µM	0	0
Cc1nc2ccccc2c(=O)n1/N=C/c1cc(Br)ccc1O	0	?	0	?	-	10µM
COc1cc(NS(=O)(=O)c2cc3[nH]c(=O)c(=O)[nH]c3cc2C)cc(OC)c1OC	0	0	0	0	7.08µM	0
CC(=O)Nc1cccc(C(=O)NC2CCCc3c2cnn3-c2ccc(C(C)(C)C)cc2)c1 (stereo not given)	0	0	0	8.2µM	-	0
CCOc1ccc(-n2c(=O)c3sccc3n(CC(=O)Nc3cccc(OC)c3)c2=O)cc1	0	0	0	0	0	0
COCCn1c(C)cc(C(=O)COC(=O)c2ccccc2Br)c1C	0	0	0	?	0	0
SMILES	Tb PGK inh	Rango complex inh	Tb PFK inh	ELG1 DNA repair	PKM2 act	Rango release inh
CCOC(=O)c1cc(-c2ccc(C)cc2)n(CCC(=O)N2CCN(c3ccccn3)CC2)c1C	0	0	0	21µM	0	0
COc1ccccc1C(=O)N(c1ccc(C)cc1)S(=O)(=O)c1ccc(Cl)cc1	0	-	-	-	-	-
O=C(Nc1ccccc1)c1ccc(N2CCN(c3ccccn3)CC2)c(S(=O)(=O)N2CCOCC2)c1	0	0	0	?	0	0
CCOc1ccc(CCNC(=O)c2ccc(CS(=O)Cc3ccccc3Cl)o2)cc1 (stereo not given)	0	0	0	23µM	0	0
O=C(Nc1ccc(N2CCOCC2)c(Cl)c1)C1CCCCC1	0	0	0	20.6µM	0	0
CCc1ccc(/C=C2/Sc3ccccc3N(CC(=O)NCC3CCCO3)C2=O)cc1 (stereo not given)	0	?	0	13µM	-	0
COc1cccc(CNC(=O)C2CCN(S(=O)(=O)c3ccc4c(c3)OCCO4)CC2)c1	0	0	0	0	11µM	0
O=C(NCc1cccnc1)C1CCN(c2ccc(S(=O)(=O)N3CCOCC3)cc2Cl)CC1	0	0	0	16µM	0	0
CC(C)(C)c1ccc(OCC(=O)Nc2ccc(S(=O)(=O)Nc3ncccn3)cc2)cc1	0	-	-	-	-	-
CC(=O)c1cc2c(cc1NC(=O)CSc1nc3ccccc3[nH]1)OCO2	-	-	0	?	?	-
CN1CCc2c(sc(NC(=O)CS(=O)(=O)c3ccccc3)c2C(N)=O)C1	0	?	0	0	-	23µM
Cc1ccccc1NC(=O)Cc1nnc(SCC(=O)NC2=NCCS2)n1C	0	0	0	0	-	0
C/C=C\C=C/C(=O)Nc1cccc(C2=NOC3(C2)C[C@H](C(N)=O)N(C(=O)c2ccc(OC)cc2)C3)c1 (stereo not given in full)	0	0	0	0	14µM	0
Cc1cc(C)cc(OCCn2c(C3CC(=O)N(c4ccccc4Cl)C3)nc3ccccc32)c1 (stereo not given)	0	-	0	-	-	-
CC1Cc2ccccc2N1c1ncnc(N)c1[N+](=O)[O-] (stereo not given)	0	0	0	1.46µM	0	0
Cn1c(=O)c2c(SCC(=O)NCC3CCCO3)nc(-c3cccc(F)c3)nc2n(C)c1=O (stereo not given)	0	-	-	-	-	-
Cc1cccc(OCC(=O)N/N=C\c2cn(C)c3ccccc23)c1	0	0	0	5.8µM	0	0
COc1ccc(/C=N/n2c(SC)nnc2-c2ccccc2)c(OC)c1OC	0	0	0	8.2µM	0	0
CCOC(=O)/C(=C/c1ccc(OC(F)F)cc1)C1=Nn2c(nnc2-c2ccc(Cl)cc2)SC1	0	0	-	-	-	0
CCOC(=O)C1(CCCc2ccccc2)CCN(C(=O)c2cnc(C)cn2)CC1	0	0	0	16.4µM	0	0
CCc1ccc(-c2nc(CN3CCC(C(=O)NCc4ccc(F)cc4)CC3)c(C)o2)cc1	0	0	0	15µM	0	0
